Test results from PubChem BioAssay AID2751 (The Scripps Research Institute Molecular Screening Center, 2010).
About 2,200 (0.69%) of roughly 320,000 compounds were called active. What follows is part of a selection rich in actives, with near analogues and random picks from the rest. Unmarked numbers belong to inactive results. Rule as the data show it: active = inhibition above about 43%; inactive = the rest.

Target: Prolyl endopeptidase-like (Homo sapiens) (UniProt Q4J6C6)
Experiment: PREPL enzyme inhibitors, primary screen, biochemical, fluorescence polarization (AID 2751);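 also: 0% = enzyme with DMSO and 100% = wells lacking enzyme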
Details: recombinant PREPL, fluorescence polarization activity-based probe; at 5.96 µM; active compounds read high

Sequence of Prolyl endopeptidase-like (Homo sapiens) (Q4J6C6 whole entry, looked up): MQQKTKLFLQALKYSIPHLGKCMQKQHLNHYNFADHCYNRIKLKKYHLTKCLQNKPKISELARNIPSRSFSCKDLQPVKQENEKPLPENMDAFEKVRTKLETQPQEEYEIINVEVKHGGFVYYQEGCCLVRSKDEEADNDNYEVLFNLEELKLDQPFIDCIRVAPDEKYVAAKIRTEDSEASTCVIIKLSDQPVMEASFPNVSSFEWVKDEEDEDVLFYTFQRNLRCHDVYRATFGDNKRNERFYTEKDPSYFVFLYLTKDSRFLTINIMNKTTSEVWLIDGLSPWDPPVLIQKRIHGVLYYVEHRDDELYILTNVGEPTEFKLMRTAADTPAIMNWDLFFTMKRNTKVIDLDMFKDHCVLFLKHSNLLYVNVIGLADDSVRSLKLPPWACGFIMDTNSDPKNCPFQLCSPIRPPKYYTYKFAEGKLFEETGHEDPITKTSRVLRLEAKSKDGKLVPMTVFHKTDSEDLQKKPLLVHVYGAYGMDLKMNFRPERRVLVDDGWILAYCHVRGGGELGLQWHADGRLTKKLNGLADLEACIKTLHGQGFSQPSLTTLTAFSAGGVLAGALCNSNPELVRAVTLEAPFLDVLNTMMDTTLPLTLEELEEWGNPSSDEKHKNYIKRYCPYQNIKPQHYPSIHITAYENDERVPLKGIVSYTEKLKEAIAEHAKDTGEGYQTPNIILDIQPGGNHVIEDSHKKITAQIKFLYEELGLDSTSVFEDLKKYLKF

Point of comparison: `C=CCNC(=O)c1sc(SC)cc1-c1ccc(Cl)cc1`, inhibition 1.62%. Against it:
- NC1=NC[C@@H](Cc2ccc(O)cc2)N1CC1CCCCC1 — higher, 9.91%
- CCCC[C@@H]1CN=C(N)N1CCc1cccc(F)c1 — lower, -6.23%
- CCCCN1C(N)=NC[C@@H]1Cc1ccccc1 — higher, 17.4%
- O=C(C1Cc2ccccc2CN1C(=O)c1ccco1)N1CCN(c2ccccc2)CC1 (stereo not given) — higher, 12.9%
- CCOC(=O)c1ccc(N/C(=N/S(=O)(=O)c2ccccc2)c2ccccc2)cc1 — lower, -3.53%
- O=C(NCc1cccnc1)c1ccc(CS(=O)(=O)c2ccc(Br)cc2)o1 — lower, -17%
- CNC[C@H]1Oc2c(NC(=O)C3CCCCC3)cccc2C(=O)N([C@H](C)CO)C[C@@H]1C — higher, 1.75%
- COc1ccc(-c2cc(C(=O)Nc3ccccc3O)c3ccccc3n2)cc1 — higher, 15.1%
- Cc1noc(C)c1COC(=O)c1cc2ccccc2cc1O — higher, 3.42%
- Cc1ccc(S(=O)(=O)C2C(=O)NC3(C)CC2c2ccccc2O3)cc1 (stereo not given) — lower, -1.08%
- COC(=O)COc1ccc(S(=O)(=O)Nc2ccc(NC(C)=O)cc2)cc1 — higher, 3.49%
- CC(=O)Nc1ccc(S(=O)(=O)Nc2ccc(N3CCOCC3)c(F)c2)cc1 — higher, 13.1%
- CC1CCN(C(=O)c2ccc(CSc3ccc(Cl)cc3)cc2)CC1 — higher, 18.7%
- CC1CCN(C(=O)c2ccc3c(=O)n4c(nc3c2)CCCCC4)CC1 — higher, 10.4%
- CCN(C(=O)COC(=O)C1CCN(S(=O)(=O)c2ccc(C)c(C)c2)CC1)C1CCS(=O)(=O)C1 (stereo not given) — higher, 16.8%
- COc1ccc2c(c1)CCNC2Cc1ccc(OC)c(O)c1 (stereo not given) — higher, 11.1%
- CC[C@H]1CN2CCc3cc(OC)c(OC)cc3[C@@H]2C[C@@H]1C[C@H]1NCCc2cc(OC)c(OC)cc21 — higher, 17.4%
- CCOc1ccc(N2C(=O)/C(=C/c3ccc(C)o3)N(C)C2=S)cc1 — higher, 6.35%
- CC(C)n1c(CN2CCN(Cc3ccccc3)CC2)nc2ccccc21 — lower, -13.9%
- CCOC(=O)c1cnc(Nc2nc3ccccc3o2)nc1CSC(=S)N1CCCCC1 — lower, -5.51%
- Cc1ccc(C(=O)NNC(=O)CSc2nnc3ccccn23)cc1 — lower, -1.75%
- O=C1CSc2ccc(C(=O)NCc3ccccn3)cc2N1 — higher, 4.19%
- COCCNC(=O)Nc1ccc2nc(-c3ccco3)c(-c3ccco3)nc2c1 — higher, 39.5%
- COc1ccccc1CNC(=O)CSc1nc(=O)n(Cc2ccncc2)c2c1CCC2 — higher, 2.55%
- O=S(=O)(c1ccccc1)N1CN(Cc2ccc(F)cc2)c2nc3ccccc3nc21 — lower, -7.37%
- CC(OC(=O)c1ccc(S(=O)(=O)N2CCOCC2)cc1)c1ccccc1 (stereo not given) — lower, -0.7%
- CCN(CC)CCn1c2c(c(SCC(=O)Nc3ccc(C(C)C)cc3)nc1=O)CCC2 — higher, 23.1%
- O=C(NC1CCCC1)C(=O)c1c[nH]c2ccccc12 — higher, 9.2%
- NC(=O)CSc1c[nH]c2ccccc12 — higher, 7.6%
- COc1ccc(CC(=O)N[C@@H](CCSC)c2nc3ccccc3[nH]2)cc1 — higher, 5.96%
- O=C(OCc1nc2ccccc2[nH]1)C1CCCCC1 — higher, 10.5%
- Clc1cccc(CN2COc3c(cc(Cl)c4cccnc34)C2)c1 — higher, 2.86%
- O=C(CN1CCN(c2ccc(F)cc2)CC1)Nc1ccccc1 — higher, 9.77%
- Cc1cccnc1NC(=O)c1cccc(S(=O)(=O)N2CCN(c3ccc(F)cc3)CC2)c1 — lower, -7.81%
- COc1cc(C)cc(CN2CCC(Cc3ccccc3)CC2)c1O — lower, -5.3%
- NC[C@H](Cc1ccccc1)NCCc1cc(C(F)(F)F)cc(C(F)(F)F)c1 — lower, -11.6%
- O=C(COC(=O)c1ccc(Cl)nc1)NCc1ccc2c(c1)OCO2 — higher, 8.45%
- CCN(CC)CC(=O)Nc1sc2c(c1C(=O)c1ccccc1C)CCC2 — higher, 5.23%
- CC(C)(CNC(=O)c1ccc(Cl)c(S(=O)(=O)N2CCc3ccccc3C2)c1)N1CCOCC1 — lower, -27.3%
- CCN(Cc1ccccc1)C(=O)CN1C(=S)NC(C)(C)CC1C (stereo not given) — lower, -2.69%
- COc1ccc(C(=O)COC(=O)c2ccc([N+](=O)[O-])s2)cc1OC — higher, 34.6%
- C[C@H](NC(=O)c1ccccc1Cl)C(=O)OCC(=O)N1CCN(c2ccccc2)CC1 — higher, 13.3%
- COc1cccc2c1OCC(C(=O)NCc1ccc(Cl)cc1Cl)=C2 — lower, -4.06%
- O=C1c2cccc3cccc(c23)C(=O)N1CCCCCc1n[nH]c(=S)o1 — higher, 1.95%
- O=C(CCCCCN1C(=O)c2cccc3cccc(c23)C1=O)NCc1ccco1 — higher, 5.95%

`CC[C@@H](C)[C@@H]1CN([C@@H](C)CN2CCC[C@H]2CN2C(N)=NC[C@H]2C(C)C)C(=N)N1CCc1ccc(Cl)c(Cl)c1` was tested, and the inhibition was 63.3% (active).
For `C[C@@H](CN1CCC[C@H]1CN1C(N)=NC[C@@H]1Cc1ccccc1)N1C[C@@H](Cc2ccccc2)N(CCCC2CCCC2)C1=N`, the inhibition was 54.6% (active).
`O=C(NNc1c2ccccc2nc2ccccc12)c1cc2ccccc2cc1O` was tested, and the inhibition was 68.7% (active).
`CC(=O)Nc1ccc(S(=O)(=O)Nc2ccc(N3CCCCC3)cc2)cc1` was tested, and the inhibition was 59.6% (active).
With `CC1CCN(C(=O)c2ccc3c(c2)NC(=O)CN3)CC1` the inhibition was 57.5% (active).
With `COc1cc2c(cc1O)[C@H](Cc1ccc(Oc3cc(C[C@@H]4NCCc5cc(OC)c(O)cc54)ccc3O)cc1)NCC2` the inhibition was 46.2% (active).
In the case of `O=C(NCc1ccccn1)c1ccc2nc(-c3ccco3)c(-c3ccco3)nc2c1`, the inhibition is reported as 46.4% (active).
For `O=S(=O)(O)Oc1c[nH]c2ccccc12`, the inhibition was 44.5% (active).
With `COC(=O)Cc1nc2ccccc2[nH]1` the inhibition was 47.1% (active).
In the case of `Oc1c(CN2CCN(c3ccc(F)cc3)CC2)cc(Cl)c2cccnc12`, the inhibition is reported as 53.5% (active).
`Oc1c(CN2CCCC2)cc(COCc2ccccc2)c2cccnc12` was tested, and the inhibition was 63.8% (active).
In the case of `O=C(OCC(=O)N1CCN(c2ccccc2)CC1)c1ccc([N+](=O)[O-])s1`, the inhibition is reported as 54.8% (active).
With `COCCN(CCOC)c1nc(N)c2c(N)nc3c(c2c1C#N)CC(=O)N3Cc1ccc(Cl)cc1` the inhibition was 47.7% (active).
For `C[N+](C)(CCCCCC[N+](C)(C)CCCN1C(=O)c2cccc3cccc(c23)C1=O)CCCN1C(=O)c2cccc3cccc(c23)C1=O`, the inhibition was 47.7% (active).
